19 compounds from PubChem BioAssay (NCATS) can be followed below.

The structures appear in SMILES notation. Results filed as inconclusive are left out. Active and inactive are the calls of the source. Unless noted, calls follow the shape of the dose curve; as a rule, active = well fitted curve in the direction sought with a large enough effect; inconclusive = small, poorly fitted or top-dose-only effect, or another doubt; inactive = no such curve, though single readings can be large; an effect the other way counts as inactive or inconclusive.

Test [1] in a line: Confirmation and Secondary Assay for Modulators of Hemoglobin Beta Chain Splicing at IVS2 654 locus (AID 910).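 Also: per-well total GFP intensity by laser scanning cytometry after 2-day treatment; % of control where 0% means no effect.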 A digest of the protocol: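 HeLa cells stably carrying EGFP interrupted by mutant beta-globin IVS2-654 intron (CMV-driven) were treated with compound for 2 days at 37C; corrected splicing was scored as total peak GFP intensity per well (488 nm excitation, 500-520 nm emission).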

A short description of test [2]: Confirmation and Secondary Assay for Modulators of Hemoglobin Beta Chain Splicing at IVS2 705 locus (AID 930).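 Also: HeLa cells stably expressing the EGFP-705 splicing reporter; GFP fluorescence per well restored by corrected splicing of the IVS2-705 intron in EGFP; % of control where 0% means no effect.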 Summed up:
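Fluorescence gain (488 nm laser, 500-520 nm PMT) reflects restored correct splicing of a mutant IVS2-705 intron inside EGFP in stably transfected HeLa cells after 2-day compound treatment.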

Test [3] in a line: qHTS Assay for Lipid Storage Modulators (AID 1519; calls by dose curve; as to activity change, negative = inhibition: % is scaled to controls: 0 for no effect and ±100 for the full control effect). Particulars: Drosophila S3 cells, BODIPY lipid droplet/cell ratio, laser cytometry, cells loaded with oleic acid; for activity change, negative = inhibition: at 57.5 µM (top of the series). Summed up: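 Cells seeded at 5,000 per well were treated with compounds over a concentration series and loaded with oleic acid (400 uM, as added). Lipid droplet fluorescence (488 nm excitation, 500-530 nm channel) was read by laser-scanning cytometry and normalized to 20 uM Triacsin C.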
Background: Quantitative high-throughput screening tests each substance at several concentrations.

In test [4] the target is Cytochrome P450 3A4 (Homo sapiens) (UniProt P08684). The test is described as follows: qHTS Assay for Activators of Cytochrome P450 3A4 (AID 885). Also: nearly all actives have a fitted effect of over 65% in size. A digest of the protocol: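 Activators are scored by enhanced luminescence from CYP3A4 conversion of luciferin-PPXE (25uM, equal to KM) to luciferin, after 60 min at RT with an NADPH-regenerating system.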
[5] abbreviates: measured here: cell count channel max response.
Setting [6] is: measured here: lipid channel max response.

Chain of Cytochrome P450 3A4 (Homo sapiens) (P08684 whole entry, looked up): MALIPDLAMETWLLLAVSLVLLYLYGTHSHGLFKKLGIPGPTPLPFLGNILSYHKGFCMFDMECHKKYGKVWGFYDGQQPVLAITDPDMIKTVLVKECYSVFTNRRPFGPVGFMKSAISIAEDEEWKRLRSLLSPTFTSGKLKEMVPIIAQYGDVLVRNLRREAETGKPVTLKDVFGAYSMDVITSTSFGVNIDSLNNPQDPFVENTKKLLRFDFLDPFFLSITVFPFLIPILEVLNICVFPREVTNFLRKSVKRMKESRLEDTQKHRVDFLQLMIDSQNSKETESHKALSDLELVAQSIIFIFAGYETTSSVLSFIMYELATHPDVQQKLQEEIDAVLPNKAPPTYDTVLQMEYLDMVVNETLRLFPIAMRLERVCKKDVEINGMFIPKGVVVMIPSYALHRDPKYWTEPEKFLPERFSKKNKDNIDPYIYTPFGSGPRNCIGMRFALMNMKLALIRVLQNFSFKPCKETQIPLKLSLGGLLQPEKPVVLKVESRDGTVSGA

In the case of `CN1CCCC1CCO[C@@](C)(c1ccccc1)c1ccc(Cl)cc1` (stereo partly drawn), the Potency result in test [1] and in test [2] was “inactive” in each case. In addition, in test [3], the activity change, negative = inhibition was -9.48% (inactive). Also, the max response was -21.6% in test [3] (setting [5]) and -28.2% in test [3] (setting [6]).
Consider `COC(=O)[C@H]1C(OC)[C@@H](OC(=O)c2cc(OC)c(OC)c(OC)c2)C[C@@H]2CN3CCc4c([nH]c5cc(OC)ccc45)[C@H]3C[C@H]21` (stereo partly drawn), for which, in test [2], the Potency entry was “inactive”. In test [3], the activity change, negative = inhibition was 8.9% (inactive). The max response in test [3] (setting [5]) was 4.56%; in test [3] (setting [6]), 13.7%.
For `CC(=O)OC1CC[C@]2(C)C(CC[C@@]3(C)C2C(=O)C=C2C4C(C)C(C)CC[C@@]4(C(=O)O)CCC23C)C1(C)C` (stereo partly drawn), the Potency result in test [4], in test [1] and in test [2] was “inactive” throughout. The activity change, negative = inhibition in test [3] is 0.887% (inactive). In addition, the max response in test [3] (setting [5]) was 18.2%; in test [3] (setting [6]), 20.8%.
Turning to `CC1=C2C(=COC(C)C2C)C(=O)C(C(=O)O)=C1O` (stereo not drawn), the Potency entry in test [1] and in test [2] was “inactive” in each case. Also, in test [3], the activity change, negative = inhibition was 4.18% (inactive). Besides, the max response in test [3] (setting [5]) is -1.22%; in test [3] (setting [6]), 4.23%.
As for `Cc1cc(O)c2c(c1O)C(=O)c1c(O)cc(C)c(O)c1C2=O`, the Potency entry in test [1] and in test [2] was “inactive” in each case. Further, the activity change, negative = inhibition in test [3] is 6.96% (inactive). Also, the results for the max response in test [3] (setting [5]) and in test [3] (setting [6]) were -16.3% and -8.79%, respectively.
On to `C=CCCCCCCCCCCC/C=C/C(O)COC(C)=O` (stereo not drawn), for which the Potency entry in test [4], in test [1] and in test [2] was “inactive” throughout. In addition, in test [3], the activity change, negative = inhibition was 8.71% (inactive). In addition, the max response in test [3] (setting [5]) worked out at 8.46%; in test [3] (setting [6]), 19.5%.
As for `CC(C)CCCC(C)C1CCC2C3C(=O)C=C4CC(O)CC[C@@]4(C)C3CC[C@@]12C` (stereo partly drawn), the Potency entry in test [1] and in test [2] was “inactive” each time. The activity change, negative = inhibition in test [3] was -2.06% (inactive). The max response in test [3] (setting [5]) is 8.46%; in test [3] (setting [6]) it was 5.18%.
Turning to `CC1OC(OCC2OC(Oc3c(-c4ccc(O)c(O)c4)oc4cc(O)cc(O)c4c3=O)C(O)C(O)C2O)[C@@H](O)C(O)C1O` (stereo partly drawn), the Potency entry in test [1] and in test [2] was “inactive” throughout. For the same compound, in test [3], the activity change, negative = inhibition is 4.3% (inactive). Moreover, the max response amounted to 4.35% in test [3] (setting [5]) and 10.1% in test [3] (setting [6]).
For `CC1(C)OC2CC3C4CCC5=CC(=O)CCC5(C)C4(F)C(O)CC3(C)[C@]2(C(=O)CCl)O1` (stereo partly drawn), the Potency entry in test [4], in test [1] and in test [2] was “inactive” each time. The activity change, negative = inhibition in test [3] was 8% (inactive). Moreover, the figures for the max response in test [3] (setting [5]) and in test [3] (setting [6]) were 13.8% and 26.2%, respectively.
In the case of `NCCCCC(NC(CCc1ccccc1)C(=O)O)C(=O)N1CCCC1C(=O)O` (stereo not drawn), the Potency entry in test [1] and in test [2] was “inactive” throughout. Also, in test [3], the activity change, negative = inhibition is 8.08% (inactive). In addition, the max response turned out to be 11.1% in test [3] (setting [5]) and 24.7% in test [3] (setting [6]).
In the case of `O=C(/C=C/c1ccccc1)c1ccc(O)cc1O`, the Potency result in test [4], in test [1] and in test [2] was “inactive” in each case. The activity change, negative = inhibition in test [3] was -11.9% (inactive). Further, the results for the max response in test [3] (setting [5]) and in test [3] (setting [6]) were 1.3% and -11.1%, respectively.
As for `CC(C)CCCC(C)C1CCC2C3CC=C4CC(=O)CC[C@@]4(C)C3CC[C@@]12C` (stereo partly drawn), the Potency result in test [1] and in test [2] was “inactive” each time. In test [3], the activity change, negative = inhibition is 3.79% (inactive). The max response was determined as 3.76% in test [3] (setting [5]) and 6.47% in test [3] (setting [6]).
For `CC(C)=CCc1c2c(c(O)c3c(=O)c(O)c(-c4ccccc4)oc13)C=CC(C)(C)O2`, the Potency entry in test [4] and in test [2] was “inactive” in each case. The activity change, negative = inhibition in test [3] is 0.956% (inactive). The max response is -0.903% in test [3] (setting [5]) and -0.353% in test [3] (setting [6]).
Take `CC(C)c1ccc2c(c1)CCC1C(C)(C(N)=O)CCCC21C` (stereo not drawn): the Potency result in test [4], in test [1] and in test [2] was “inactive” throughout. For the same compound, in test [3], the activity change, negative = inhibition was -15.9% (inactive). Also, the max response in test [3] (setting [5]) was -2.05%; in test [3] (setting [6]) it was -18.2%.
For `CC(=O)OC1CC[C@]2(C)C(CC(OC(C)=O)[C@]3(C)C2CC[C@@]2(C)C(c4ccoc4)OC(=O)C4O[C@]432)C1(C)C` (stereo partly drawn), the Potency result in test [1] and in test [2] was “inactive” each time. The activity change, negative = inhibition in test [3] is 15.1% (inactive). Also, the results for the max response in test [3] (setting [5]) and in test [3] (setting [6]) were 12.6% and 25.6%, respectively.
For the compound `CCCCCc1c2c(cc(O)c1C(=O)O)OC(=O)c1c(cc(OC)cc1C(=O)CCCC)O2`, the Potency entry in test [4] and in test [2] was “inactive” in each case. Further, the activity change, negative = inhibition in test [3] was 7.58% (inactive). The max response in test [3] (setting [5]) was found to be 12.3%; in test [3] (setting [6]), 21.9%.
Turning to `CCC(C)(C)C(=O)OC1CC(C)C=C2C=CC(C)C(CCC3CC(O)CC(=O)O3)C21` (stereo not drawn), the Potency result in test [1] and in test [2] was “inactive” throughout. Moreover, in test [3], the activity change, negative = inhibition was -9% (inactive). The max response in test [3] (setting [5]) is 2.37%; in test [3] (setting [6]), -4.92%.
With `NCC1O[C@@H](O[C@H]2C(O)C(O[C@@H]3C(O[C@H]4OC(CO)C(O)C(O)C4N)C(N)CC(N)[C@H]3O)O[C@@H]2CO)C(N)C(O)C1O` (stereo partly drawn), the Potency entry in test [2] is “inactive”. The activity change, negative = inhibition in test [3] is 10.8% (inactive). For the same compound, the max response is 18.8% in test [3] (setting [5]) and 35.3% in test [3] (setting [6]).
Regarding `CC(=O)OC1CC[C@@]2(C)C3CC(=O)[C@]4(C)C(C(C)=O)=CCC4C3CC[C@H]2C1` (stereo partly drawn), the Potency result in test [1] and in test [2] was “inactive” in each case. Moreover, the activity change, negative = inhibition in test [3] was -12.8% (inactive). Further, the max response was 4.87% in test [3] (setting [5]) and -10% in test [3] (setting [6]).
